Assay outcomes deposited in PubChem by several laboratories.
Most compounds without a hit are left out; they make up all but 32% or so of the library.
PostGolgi yeast: growth inhibition of a yeast mutant, post-Golgi transport screen. post-Golgi transport phenotypic cell assay. actives 0.9% (n = 98,000). inhibition, % at 10 µM;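 note: yeast cells grown in 1536-well plates; yeast grown about 18 h at 30C before absorbance read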
CYP2C19 act: activators of human cytochrome P450 2C19; P33261; recombinant CYP2C19, luciferin-H EGE luminescence; hits give high values; 0 = fully inhibited enzyme, 1 = untreated enzyme; activation factor at 5 µM; 96,000 tested, under 10 active; AID 1025;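 active = activation factor of at least 2 at 5 µM in the primary screen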
Target sequence (P33261 whole entry, looked up): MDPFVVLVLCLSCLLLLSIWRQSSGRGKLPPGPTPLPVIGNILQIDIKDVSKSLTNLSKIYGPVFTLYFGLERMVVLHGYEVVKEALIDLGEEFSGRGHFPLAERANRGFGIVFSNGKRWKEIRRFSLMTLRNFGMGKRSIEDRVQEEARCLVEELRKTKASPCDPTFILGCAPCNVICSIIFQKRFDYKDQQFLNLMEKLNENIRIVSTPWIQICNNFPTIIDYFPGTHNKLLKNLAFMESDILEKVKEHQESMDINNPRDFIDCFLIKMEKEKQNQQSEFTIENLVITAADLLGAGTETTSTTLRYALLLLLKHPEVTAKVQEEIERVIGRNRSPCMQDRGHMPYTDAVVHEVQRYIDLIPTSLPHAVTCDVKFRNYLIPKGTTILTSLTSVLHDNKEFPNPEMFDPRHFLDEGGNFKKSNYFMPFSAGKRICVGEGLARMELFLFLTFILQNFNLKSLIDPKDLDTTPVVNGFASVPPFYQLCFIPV
CYP2C9 inh: human CYP2C9 inhibition; CYP2C9 Supersomes, luciferin-H conversion, luminescence; inhibition, % at 5 µM; actives 20% (n = 96,000);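 active = blocking of liver enzyme CYP2C9 beyond about 50% at 5 µM, limit read from the data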
CYP2C9 act: activators of human CYP2C9; P11712; recombinant CYP2C9, luciferin-H conversion, luminescence; hits give high values; factor 1 = untreated enzyme, 0 = blocked; AID 1024; activation factor at 5 µM; actives 1.4% (n = 96,000);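 active = activation factor of 2 or more for CYP2C9 at a 5 µM dose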
CYP2C19 inh: inhibitors of human CYP2C19. P33261. CYP2C19 Supersomes, luciferin-H EGE luminescence, 30 min. inhibition, % at 5 µM. actives 21% (n = 96,000);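 active = CYP2C19 inhibition above a set limit at 5 µM in the primary screen, cut at about 50% in these data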
PostGolgi ctrl: yeast control strain growth, post-Golgi counter-screen | inhibition, % at 10 µM | efflux-deficient yeast background strain, growth absorbance A615, 16 h | actives 5% (n = 98,000)
Of the large screens only hits and unclear results are named; the others gave an inactive call. Cut-off read from the data, not from the text of the source, unless noted: active = inhibition above about 30%; inactive = the rest.

COc1ccccc1CCn1cnc2c3cc(C)ccc3n(C)c2c1=O	CYP2C9 inh 70.9, CYP2C19 inh 93.3
Cc1cc(C(=O)CC#N)c(C)n1-c1ccc(OC(F)F)cc1	CYP2C9 inh 79.0, CYP2C19 inh 90.6
Cc1c(OCc2ccccc2)c(=O)ccn1Cc1ccccc1	CYP2C19 inh 68.0
COc1ccc(CNC(=O)C(C)NC(=O)c2cc3ccccc3o2)cc1 (configuration not stated)	CYP2C9 inh 76.0
CCOCC(=O)Nc1ccc(S(=O)(=O)Nc2ncccn2)cc1	none
COc1cccc(N(CC(=O)N2CCN(C)CC2)S(=O)(=O)c2ccc(C)cc2)c1	none
COc1ccc(CCNc2oc(COc3ccccc3Cl)nc2C#N)cc1OC	none (no result: CYP2C19 act, CYP2C9 inh, CYP2C9 act, CYP2C19 inh)
COc1ccc(S(=O)(=O)Nc2cc(C)c(O)cc2C(C)C)cc1	CYP2C9 act 2.4, CYP2C19 inh 99
COC(=O)c1sc2nc[nH]c(=O)c2c1C	none
COc1ccccc1NC(=O)N1CCn2c(nc3ccccc32)C1	none
COc1ccc(NC(=O)CCNS(=O)(=O)c2ccc(Br)s2)cc1	CYP2C9 inh 68
COCCn1c(-c2ccc(OC)cc2)nc2oc3cc(OC)ccc3c(=O)c2c1=O	none
COc1ccc(C2(CN(C(C)=O)C(C)=O)CCCC2)cc1OC	CYP2C19 inh 51.8, PostGolgi ctrl 38.9
COC(=O)c1ccc(CS(=O)(=O)c2ccc(C)cc2)cc1	CYP2C9 inh 58.5
Cc1nc(-c2ccc3c(c2)OCO3)cs1	none
C=CCN1CCN(Cc2cnc(Cl)s2)CC1	none
CC/C(=N\NC(=O)c1ccc2c(c1)OCO2)C12CC3CC(CC(C3)C1)C2	none
Cc1sc(-n2c(C)cc(C=O)c2C)c(C(=O)O)c1C	none
O=C1c2ccccc2C(O)(Cc2ccccc2)N1CCCN1CCOCC1 (configuration not stated)	none
CCS(=O)(=O)Nc1cccc(C2=NN(S(=O)(=O)c3ccccc3)C(c3cccs3)C2)c1 (configuration not stated)	CYP2C9 inh 67, CYP2C19 inh 50
CCN(CC#CCC1(O)c2ccccc2-c2ccccc21)C(C)C	none
COc1ccc(C2C3=C(CC(C)(C)CC3=O)Oc3ncn(Cc4ccccc4)c(=N)c32)cc1 (configuration not stated)	none
CCOC(=O)N1CCC(NC(=O)C2CCN(S(=O)(=O)N3CCC(C)CC3)CC2)CC1	none
O=C(c1ccc(Br)o1)N1CCN=C1SCc1cccc(F)c1	CYP2C9 inh 59, CYP2C19 inh 91
Cc1nn(C(C)C(=O)Nc2sc3c(c2C#N)CCCC3)c(C)c1[N+](=O)[O-] (configuration not stated)	CYP2C9 inh 61.2
Cc1ccc(Cn2cnc3ccccc32)cc1	CYP2C9 inh 58, CYP2C19 inh 77
COc1ccc(CC(=O)Nc2ccc(-c3noc(COc4ccccc4C)n3)cc2)cc1	none
CCOC(=O)C1CCCN(C(=O)Cn2cccc2C(=O)c2ccccc2)C1 (configuration not stated)	PostGolgi ctrl 31.0
CCOC(=O)C1CCCN(C(=O)CC(C)c2ccccc2)C1 (configuration not stated)	CYP2C9 inh 84.4, CYP2C19 inh 79.0
CCCc1cc(=O)oc2cc3oc(C)c(C)c3cc12	CYP2C19 inh 72
Cc1cccc2nc(=S)n(C(=O)c3ccco3)n12	CYP2C9 inh 76, CYP2C19 inh 73
C1CCC(c2nn3c(-c4n[nH]c5c4CCC5)nnc3s2)CC1	CYP2C19 inh 87.2
C/C(=C(\C#N)C(=O)NCc1ccccc1)N(C)C	none
Cn1cccc1Cc1nnc(SCC(=O)NC2CCCCC2)n1CCc1ccccc1	none
Cc1c(C(=O)OC(C)C)sc(NC(=O)C2CCCO2)c1C(=O)OC(C)C (configuration not stated)	CYP2C9 inh 76, CYP2C19 inh 69
CCC(=O)NCCc1nc2ccccc2n1Cc1ccc(C)cc1	none
CCOc1ccc(C(CC(=O)O)NS(=O)(=O)c2ccc(C)cc2)cc1OC (configuration not stated)	none
Cc1ccc2cc(COC(=O)C3CCCO3)c(=O)[nH]c2c1 (configuration not stated)	none
Cc1ccc(C2CN=NC23CCc2ccccc2C3=O)cc1 (configuration not stated)	CYP2C19 inh 74.8
CCC(C)NC(=O)c1cc2cc3ccc(OC)cc3nc2s1 (configuration not stated)	CYP2C9 inh 84.0, CYP2C19 inh 76.1
CCOC(=O)c1cnn2c(C(F)(F)F)cc(-c3ccccc3)nc12	CYP2C9 inh 54
Cc1cc2oc(=O)cc(Cn3ccnc3)c2cc1C	CYP2C9 inh 57, CYP2C19 inh 100
O=C(COc1ccc(-n2cnnn2)cc1)NC1CCCCC1	none (no result: PostGolgi yeast, PostGolgi ctrl)
CC(C)[C@H](NC(=O)NCc1ccco1)C(=O)O	none
O=C(CSc1nc2ccccc2[nH]1)NCCN1CCCCC1	none
CC1(C)NC(=O)N(CC(O)CNC23CC4CC(CC(C4)C2)C3)C1=O (configuration not stated)	none
O=C(c1ccc(Cl)cc1)C1CCN(C(=O)C2CC2)CC1	CYP2C19 inh 83
COc1ccc2[nH]c(=O)c(CN(CCCN3CCOCC3)C(=O)NCc3ccccc3)cc2c1	none
CCc1ccccc1NC(=O)CSc1nc2c(c(-c3ccco3)c1C#N)CCCC2	CYP2C19 inh 88
O=C(c1ccco1)N1CCN(S(=O)(=O)c2cccs2)CC1	CYP2C19 inh 88
CS(=O)(=O)N1CCN(c2ccccc2NC(=O)c2ccc(Br)o2)CC1	PostGolgi ctrl 42
CCC(C)c1c(O)nc(SCC(=O)c2ccccc2)[nH]c1=O (configuration not stated)	CYP2C9 inh 54
COc1ccc(OC)c(CNC(=O)Cc2c(C(=O)O)[nH]c3ccccc23)c1	none
O=C(c1ccc(F)cc1)C1CCN(C(=O)c2ccncc2)CC1	CYP2C9 inh 97, CYP2C19 inh 98
CCCCC1CCC(C(=O)Nc2ccccc2)CC1 (configuration not stated)	none
